Source: publication PMC7862700, “An all-to-all approach to the identification of sequence-specific readers for epigenetic DNA modifications on cytosine”

Tests used:
Assay in all cases: DAPPL (digital affinity profiling via proximity ligation, sequencing); 10 mM Tris-HCl pH 7.5, 50 mM NaCl, 1 mM DTT, 4% glycerol, room temperature, 30 min; GST-TFs on glutathione beads, 16-mer random dsDNA library, 0.1% formaldehyde crosslink after washing; high values mean tight binding
FLI1 = target: T1, FLI1 (Homo sapiens, UniProt Q01543 1-452); details: protein: recombinant; tags: N-terminal GST; dsDNA, one strand shown
T1 sequence: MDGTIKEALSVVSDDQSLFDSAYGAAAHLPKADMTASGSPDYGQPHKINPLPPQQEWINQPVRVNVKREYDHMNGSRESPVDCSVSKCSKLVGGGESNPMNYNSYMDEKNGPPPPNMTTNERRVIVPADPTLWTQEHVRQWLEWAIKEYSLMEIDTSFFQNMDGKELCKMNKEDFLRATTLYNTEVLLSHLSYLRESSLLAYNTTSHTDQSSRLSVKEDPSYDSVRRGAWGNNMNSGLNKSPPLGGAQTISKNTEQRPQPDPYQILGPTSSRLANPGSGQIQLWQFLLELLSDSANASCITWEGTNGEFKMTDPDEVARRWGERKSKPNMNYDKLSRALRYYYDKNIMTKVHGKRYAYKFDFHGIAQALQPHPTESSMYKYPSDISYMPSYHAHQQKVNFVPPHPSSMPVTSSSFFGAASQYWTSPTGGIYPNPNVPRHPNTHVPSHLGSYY
Method in brief: (§1)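 Pools were built from human transcription factors expressed in yeast as GST fusions, captured on glutathione beads and DNA-barcoded, along with a tag-only sample. Incubation with 200 nmole of a 16-mer random double-stranded DNA library lasted 30 min at room temperature in Tris/NaCl/DTT/glycerol buffer, and was followed by washing, 0.1% formaldehyde crosslinking, proximity ligation, PCR amplification and Illumina NextSeq500 sequencing. Binding signal is the quotient of each hexamer's read frequency for a factor and its frequency for the tag-only sample.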

ELK1 = target: T2, ELK1 (Homo sapiens, UniProt P19419 1-428); details: protein: recombinant; tags: N-terminal GST; dsDNA, one strand shown
T2 sequence: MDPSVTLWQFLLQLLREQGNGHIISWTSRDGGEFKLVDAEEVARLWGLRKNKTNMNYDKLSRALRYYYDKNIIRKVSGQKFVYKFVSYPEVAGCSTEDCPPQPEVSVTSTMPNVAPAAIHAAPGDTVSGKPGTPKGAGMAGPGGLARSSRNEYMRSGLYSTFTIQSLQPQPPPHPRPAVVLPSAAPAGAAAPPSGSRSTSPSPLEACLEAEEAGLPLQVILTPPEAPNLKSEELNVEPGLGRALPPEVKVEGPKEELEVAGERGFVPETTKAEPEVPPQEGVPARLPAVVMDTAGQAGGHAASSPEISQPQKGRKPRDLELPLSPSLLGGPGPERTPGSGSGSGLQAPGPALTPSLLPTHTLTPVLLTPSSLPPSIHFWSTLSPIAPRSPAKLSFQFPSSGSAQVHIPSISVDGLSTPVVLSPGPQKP
Method in brief: as §1

GABPA = target: T3, GABPA (Homo sapiens, UniProt Q06546 1-454); details: protein: recombinant; tags: N-terminal GST; dsDNA, one strand shown
T3 sequence: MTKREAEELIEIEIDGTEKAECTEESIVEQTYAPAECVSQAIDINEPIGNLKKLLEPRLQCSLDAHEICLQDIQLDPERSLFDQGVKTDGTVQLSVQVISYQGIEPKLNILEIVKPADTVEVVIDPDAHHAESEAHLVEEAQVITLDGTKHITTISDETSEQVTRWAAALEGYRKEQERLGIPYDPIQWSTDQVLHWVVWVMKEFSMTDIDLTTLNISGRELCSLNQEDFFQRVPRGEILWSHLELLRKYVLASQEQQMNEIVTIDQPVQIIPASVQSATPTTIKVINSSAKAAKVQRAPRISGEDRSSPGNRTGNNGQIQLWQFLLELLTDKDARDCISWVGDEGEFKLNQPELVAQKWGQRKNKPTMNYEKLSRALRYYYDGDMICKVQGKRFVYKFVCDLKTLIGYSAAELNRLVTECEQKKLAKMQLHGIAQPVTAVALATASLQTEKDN
Method in brief: as §1

ERG = target: T4, ERG (Homo sapiens, UniProt P11308 1-479); details: protein: recombinant; tags: N-terminal GST; dsDNA, one strand shown
T4 sequence: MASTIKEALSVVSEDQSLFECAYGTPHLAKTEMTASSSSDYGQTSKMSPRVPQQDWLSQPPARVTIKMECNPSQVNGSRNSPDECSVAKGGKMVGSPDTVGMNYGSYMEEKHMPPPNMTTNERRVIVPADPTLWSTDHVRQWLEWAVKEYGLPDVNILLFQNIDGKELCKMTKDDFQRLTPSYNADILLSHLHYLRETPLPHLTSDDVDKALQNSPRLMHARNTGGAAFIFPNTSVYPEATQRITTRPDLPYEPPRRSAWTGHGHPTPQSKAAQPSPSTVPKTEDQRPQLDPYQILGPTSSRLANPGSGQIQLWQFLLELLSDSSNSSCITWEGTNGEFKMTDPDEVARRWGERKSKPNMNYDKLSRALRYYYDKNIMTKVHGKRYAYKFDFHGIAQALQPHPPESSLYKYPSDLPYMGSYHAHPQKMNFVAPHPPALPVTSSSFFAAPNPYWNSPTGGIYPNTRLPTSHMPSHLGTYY
Method in brief: as §1

ELF1 = ELF1 (Homo sapiens, UniProt P32519 1-619); details: protein: recombinant; tags: N-terminal GST; dsDNA, one strand shown
Sequence of ELF1 (P32519 whole entry): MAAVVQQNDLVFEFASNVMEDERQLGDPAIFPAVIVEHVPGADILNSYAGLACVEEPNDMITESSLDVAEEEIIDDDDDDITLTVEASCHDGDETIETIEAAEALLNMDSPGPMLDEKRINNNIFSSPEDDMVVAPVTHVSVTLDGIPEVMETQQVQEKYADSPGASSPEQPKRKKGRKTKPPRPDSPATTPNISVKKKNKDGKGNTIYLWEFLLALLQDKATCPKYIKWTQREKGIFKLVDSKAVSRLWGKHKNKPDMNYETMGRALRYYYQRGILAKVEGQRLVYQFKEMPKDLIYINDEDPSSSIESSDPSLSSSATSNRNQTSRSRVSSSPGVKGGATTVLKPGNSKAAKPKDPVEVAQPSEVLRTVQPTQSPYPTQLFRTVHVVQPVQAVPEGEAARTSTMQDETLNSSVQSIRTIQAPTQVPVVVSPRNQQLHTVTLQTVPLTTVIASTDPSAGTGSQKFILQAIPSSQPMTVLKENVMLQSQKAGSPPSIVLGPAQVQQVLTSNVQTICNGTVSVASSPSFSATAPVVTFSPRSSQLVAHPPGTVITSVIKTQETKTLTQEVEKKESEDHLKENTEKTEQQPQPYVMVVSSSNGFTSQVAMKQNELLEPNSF
Method in brief: as §1

EHF = target: T5, EHF (Homo sapiens, UniProt Q9NZC4 1-300); details: protein: recombinant; tags: N-terminal GST; dsDNA, one strand shown
T5 sequence: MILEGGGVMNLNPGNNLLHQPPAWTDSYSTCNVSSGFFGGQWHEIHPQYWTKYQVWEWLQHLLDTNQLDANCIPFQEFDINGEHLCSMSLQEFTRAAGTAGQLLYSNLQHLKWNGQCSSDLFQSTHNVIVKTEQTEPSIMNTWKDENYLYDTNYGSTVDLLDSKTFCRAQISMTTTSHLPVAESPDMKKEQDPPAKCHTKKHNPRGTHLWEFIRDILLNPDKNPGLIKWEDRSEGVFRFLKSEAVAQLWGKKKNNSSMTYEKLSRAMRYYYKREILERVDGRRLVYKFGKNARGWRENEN
Method in brief: as §1

SPI1 = SPI1 (Homo sapiens, UniProt P17947 1-270); details: protein: recombinant; tags: N-terminal GST; dsDNA, one strand shown
Method in brief: as §1

SPIB = SPIB (Homo sapiens, UniProt Q01892 1-262); details: protein: recombinant; tags: N-terminal GST; dsDNA, one strand shown
Sequence of SPIB (Q01892 whole entry): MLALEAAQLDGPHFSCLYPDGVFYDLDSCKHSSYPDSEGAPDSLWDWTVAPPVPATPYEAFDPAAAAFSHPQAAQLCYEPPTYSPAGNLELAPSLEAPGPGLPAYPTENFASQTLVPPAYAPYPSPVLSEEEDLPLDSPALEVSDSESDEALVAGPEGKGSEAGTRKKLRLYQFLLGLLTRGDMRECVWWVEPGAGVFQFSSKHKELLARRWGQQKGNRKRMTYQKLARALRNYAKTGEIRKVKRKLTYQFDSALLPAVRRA
Method in brief: as §1

ELK3 = target: T6, ELK3 (Homo sapiens, UniProt P41970 1-407); details: protein: recombinant; tags: N-terminal GST; dsDNA, one strand shown
T6 sequence: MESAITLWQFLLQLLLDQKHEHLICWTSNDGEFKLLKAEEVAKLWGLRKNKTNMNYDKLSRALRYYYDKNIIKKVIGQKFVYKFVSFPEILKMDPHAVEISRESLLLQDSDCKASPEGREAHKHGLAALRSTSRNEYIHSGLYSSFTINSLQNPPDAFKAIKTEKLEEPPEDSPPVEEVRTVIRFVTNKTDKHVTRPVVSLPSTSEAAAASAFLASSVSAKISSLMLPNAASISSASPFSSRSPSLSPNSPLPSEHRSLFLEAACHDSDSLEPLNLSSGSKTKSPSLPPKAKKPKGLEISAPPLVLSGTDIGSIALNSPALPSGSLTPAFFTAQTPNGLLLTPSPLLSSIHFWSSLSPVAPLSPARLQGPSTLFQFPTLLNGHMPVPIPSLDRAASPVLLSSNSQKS
Method in brief: as §1

FEV = target: T7, FEV (Homo sapiens, UniProt Q99581 1-238); details: protein: recombinant; tags: N-terminal GST; dsDNA, one strand shown
T7 sequence: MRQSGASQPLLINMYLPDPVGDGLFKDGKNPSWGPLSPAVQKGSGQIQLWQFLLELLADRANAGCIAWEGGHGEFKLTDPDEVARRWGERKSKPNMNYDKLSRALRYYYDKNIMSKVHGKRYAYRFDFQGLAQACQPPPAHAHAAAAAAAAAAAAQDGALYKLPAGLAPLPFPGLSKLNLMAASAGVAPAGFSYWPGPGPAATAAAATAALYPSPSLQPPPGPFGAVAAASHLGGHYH
Method in brief: as §1

ETV5 = ETV5 (Homo sapiens, UniProt P41161 1-510); details: protein: recombinant; tags: N-terminal GST; dsDNA, one strand shown
Sequence of ETV5 (P41161 whole entry): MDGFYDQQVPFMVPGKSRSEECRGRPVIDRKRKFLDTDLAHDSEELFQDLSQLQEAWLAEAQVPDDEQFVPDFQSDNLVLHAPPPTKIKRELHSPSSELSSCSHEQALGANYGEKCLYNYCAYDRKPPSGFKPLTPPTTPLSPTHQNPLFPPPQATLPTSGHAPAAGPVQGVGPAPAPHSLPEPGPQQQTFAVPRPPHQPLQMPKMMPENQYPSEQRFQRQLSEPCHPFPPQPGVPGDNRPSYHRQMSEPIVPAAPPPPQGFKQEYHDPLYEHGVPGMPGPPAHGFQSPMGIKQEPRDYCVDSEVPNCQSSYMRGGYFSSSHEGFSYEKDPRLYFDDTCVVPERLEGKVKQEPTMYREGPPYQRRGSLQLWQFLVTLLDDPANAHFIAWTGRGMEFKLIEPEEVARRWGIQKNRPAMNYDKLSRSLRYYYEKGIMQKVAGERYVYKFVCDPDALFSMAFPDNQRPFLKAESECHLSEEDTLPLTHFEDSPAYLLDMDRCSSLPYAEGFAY
Method in brief: as §1

HSF1 = HSF1 (Homo sapiens, UniProt Q00613 1-529); details: protein: recombinant; tags: N-terminal GST; chain copies: 3; dsDNA, one strand shown
Sequence of HSF1 (Q00613 whole entry): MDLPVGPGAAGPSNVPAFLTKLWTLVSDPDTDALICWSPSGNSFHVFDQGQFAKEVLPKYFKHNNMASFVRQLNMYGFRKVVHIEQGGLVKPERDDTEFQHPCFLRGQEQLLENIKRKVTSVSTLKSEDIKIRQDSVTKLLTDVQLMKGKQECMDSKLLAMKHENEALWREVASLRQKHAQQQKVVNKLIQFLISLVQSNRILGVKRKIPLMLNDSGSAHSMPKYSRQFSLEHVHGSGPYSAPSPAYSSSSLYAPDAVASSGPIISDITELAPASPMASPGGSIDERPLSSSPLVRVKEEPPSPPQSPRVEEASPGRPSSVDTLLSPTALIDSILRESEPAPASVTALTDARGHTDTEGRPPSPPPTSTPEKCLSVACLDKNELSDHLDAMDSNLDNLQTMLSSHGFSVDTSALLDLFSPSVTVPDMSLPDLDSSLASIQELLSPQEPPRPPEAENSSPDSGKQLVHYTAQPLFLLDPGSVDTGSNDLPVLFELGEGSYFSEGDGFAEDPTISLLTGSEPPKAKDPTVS
Method in brief: as §1

SPIC = target: T8, SPIC (Homo sapiens, UniProt Q8N5J4 1-248); details: protein: recombinant; tags: N-terminal GST; dsDNA, one strand shown
T8 sequence: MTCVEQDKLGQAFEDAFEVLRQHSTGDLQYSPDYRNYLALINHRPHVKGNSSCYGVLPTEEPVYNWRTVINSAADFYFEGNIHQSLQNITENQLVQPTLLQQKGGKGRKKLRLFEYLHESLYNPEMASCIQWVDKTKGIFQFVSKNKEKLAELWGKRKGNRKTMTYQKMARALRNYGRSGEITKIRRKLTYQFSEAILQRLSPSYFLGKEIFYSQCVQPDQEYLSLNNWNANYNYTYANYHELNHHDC
Method in brief: as §1

ELF4 = ELF4 (Homo sapiens, UniProt Q99607 1-663); details: protein: recombinant; tags: N-terminal GST; dsDNA, one strand shown
Sequence of ELF4 (Q99607 whole entry): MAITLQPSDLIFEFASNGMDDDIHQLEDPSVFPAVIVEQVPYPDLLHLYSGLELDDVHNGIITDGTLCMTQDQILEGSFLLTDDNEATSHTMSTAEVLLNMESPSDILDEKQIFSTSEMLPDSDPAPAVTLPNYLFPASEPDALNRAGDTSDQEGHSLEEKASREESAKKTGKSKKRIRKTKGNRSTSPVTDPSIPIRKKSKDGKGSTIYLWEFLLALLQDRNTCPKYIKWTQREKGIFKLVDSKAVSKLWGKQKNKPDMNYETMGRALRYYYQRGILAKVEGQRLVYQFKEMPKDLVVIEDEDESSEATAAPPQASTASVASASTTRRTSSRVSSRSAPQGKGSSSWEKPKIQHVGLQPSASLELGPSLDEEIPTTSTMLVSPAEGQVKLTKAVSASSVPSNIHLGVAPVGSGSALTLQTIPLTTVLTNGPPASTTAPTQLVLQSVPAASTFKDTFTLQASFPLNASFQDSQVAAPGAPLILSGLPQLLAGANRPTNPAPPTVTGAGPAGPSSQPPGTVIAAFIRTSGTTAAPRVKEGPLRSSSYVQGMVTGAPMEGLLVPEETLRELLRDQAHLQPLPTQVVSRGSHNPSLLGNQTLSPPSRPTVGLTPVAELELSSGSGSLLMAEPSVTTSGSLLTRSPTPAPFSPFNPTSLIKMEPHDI
Method in brief: as §1

ELK4 = target: T9, ELK4 (Homo sapiens, UniProt P28324-2 1-405); details: protein: recombinant; tags: N-terminal GST; dsDNA, one strand shown
T9 sequence: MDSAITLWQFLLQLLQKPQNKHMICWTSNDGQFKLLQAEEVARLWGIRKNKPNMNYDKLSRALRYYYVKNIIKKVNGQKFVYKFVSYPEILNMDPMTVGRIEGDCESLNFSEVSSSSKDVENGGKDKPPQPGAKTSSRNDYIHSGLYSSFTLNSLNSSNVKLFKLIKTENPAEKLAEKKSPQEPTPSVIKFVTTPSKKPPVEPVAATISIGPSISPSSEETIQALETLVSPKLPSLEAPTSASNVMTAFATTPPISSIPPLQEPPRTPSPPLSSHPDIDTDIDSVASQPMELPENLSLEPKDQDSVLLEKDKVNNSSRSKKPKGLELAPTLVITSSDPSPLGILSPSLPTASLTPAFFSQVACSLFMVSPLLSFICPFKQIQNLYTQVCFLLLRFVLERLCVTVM
Method in brief: as §1

ETV2 = target: T10, ETV2 (Homo sapiens, UniProt O00321 1-342); details: protein: recombinant; tags: N-terminal GST; dsDNA, one strand shown
T10 sequence: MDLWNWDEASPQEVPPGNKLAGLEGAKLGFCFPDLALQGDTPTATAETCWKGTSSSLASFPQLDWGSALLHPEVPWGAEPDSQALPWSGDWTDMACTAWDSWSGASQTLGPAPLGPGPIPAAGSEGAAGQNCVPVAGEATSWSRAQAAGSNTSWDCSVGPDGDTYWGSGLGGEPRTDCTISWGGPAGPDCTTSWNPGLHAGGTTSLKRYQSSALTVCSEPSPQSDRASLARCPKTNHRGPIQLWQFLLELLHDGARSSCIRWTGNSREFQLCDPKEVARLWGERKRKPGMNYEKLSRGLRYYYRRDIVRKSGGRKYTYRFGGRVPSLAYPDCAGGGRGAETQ
Method in brief: as §1

ELF3 = target: T11, ELF3 (Homo sapiens, UniProt P78545 1-371); details: protein: recombinant; tags: N-terminal GST; dsDNA, one strand shown
T11 sequence: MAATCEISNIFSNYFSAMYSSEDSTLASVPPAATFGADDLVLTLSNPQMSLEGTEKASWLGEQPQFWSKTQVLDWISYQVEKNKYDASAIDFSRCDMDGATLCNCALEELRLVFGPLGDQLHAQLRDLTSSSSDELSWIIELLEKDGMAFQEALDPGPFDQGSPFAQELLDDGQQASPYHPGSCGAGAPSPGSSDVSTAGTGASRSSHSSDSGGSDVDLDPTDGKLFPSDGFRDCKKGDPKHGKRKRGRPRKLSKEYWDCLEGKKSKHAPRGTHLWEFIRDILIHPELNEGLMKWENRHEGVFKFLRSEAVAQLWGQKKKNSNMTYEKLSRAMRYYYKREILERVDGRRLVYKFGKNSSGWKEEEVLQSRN
Method in brief: as §1

CRX = CRX (Homo sapiens, UniProt O43186 1-299); details: protein: recombinant; tags: N-terminal GST; dsDNA, one strand shown
Sequence of CRX (O43186 whole entry): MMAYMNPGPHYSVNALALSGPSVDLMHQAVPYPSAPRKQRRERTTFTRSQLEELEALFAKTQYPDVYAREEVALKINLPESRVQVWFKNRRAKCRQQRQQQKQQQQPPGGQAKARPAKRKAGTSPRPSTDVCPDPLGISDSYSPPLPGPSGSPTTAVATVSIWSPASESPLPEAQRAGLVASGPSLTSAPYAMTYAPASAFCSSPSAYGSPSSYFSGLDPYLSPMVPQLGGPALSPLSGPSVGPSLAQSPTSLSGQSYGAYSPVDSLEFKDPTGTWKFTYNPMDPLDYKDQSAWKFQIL
Method in brief: as §1

ETV1 = ETV1 (Homo sapiens, UniProt P50549 1-477); details: protein: recombinant; tags: N-terminal GST; dsDNA, one strand shown
Sequence of ETV1 (P50549 whole entry): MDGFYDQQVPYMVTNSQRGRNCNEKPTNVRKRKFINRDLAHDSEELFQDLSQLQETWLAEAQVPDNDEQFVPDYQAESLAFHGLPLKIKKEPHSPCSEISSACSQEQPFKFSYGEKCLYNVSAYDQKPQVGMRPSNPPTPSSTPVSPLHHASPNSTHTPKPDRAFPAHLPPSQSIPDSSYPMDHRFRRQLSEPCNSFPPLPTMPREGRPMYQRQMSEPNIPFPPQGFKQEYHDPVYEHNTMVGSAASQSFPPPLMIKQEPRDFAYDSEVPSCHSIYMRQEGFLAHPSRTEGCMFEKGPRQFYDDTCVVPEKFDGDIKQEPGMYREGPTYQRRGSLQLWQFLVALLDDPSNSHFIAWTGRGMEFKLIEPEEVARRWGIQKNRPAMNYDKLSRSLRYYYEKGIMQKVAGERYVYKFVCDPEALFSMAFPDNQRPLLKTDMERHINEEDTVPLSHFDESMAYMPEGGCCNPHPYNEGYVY
Method in brief: as §1

For TACAAT, the binding signal (FLI1) was 1.29 fold enrichment (6-mer frequency, TF over GST control), the binding signal (ELK1) was 1.28 fold enrichment (6-mer frequency, TF over GST control) and the binding signal (GABPA) was 1.32 fold enrichment (6-mer frequency, TF over GST control). For the same sequence, the binding signal (ERG) was 1.29 fold enrichment (6-mer frequency, TF over GST control), the binding signal (ELF1) was 1.3 fold enrichment (6-mer frequency, TF over GST control) and the binding signal (EHF) was 1.38 fold enrichment (6-mer frequency, TF over GST control). The binding signal (SPI1) was 1.25 fold enrichment (6-mer frequency, TF over GST control), the binding signal (SPIB) was 1.26 fold enrichment (6-mer frequency, TF over GST control) and the binding signal (ELK3) was 1.21 fold enrichment (6-mer frequency, TF over GST control). For the same sequence, the binding signal (FEV) was 1.29 fold enrichment (6-mer frequency, TF over GST control), the binding signal (ETV5) was 1.3 fold enrichment (6-mer frequency, TF over GST control) and the binding signal (HSF1) was 1.32 fold enrichment (6-mer frequency, TF over GST control). For the same sequence, the binding signal (SPIC) was 1.25 fold enrichment (6-mer frequency, TF over GST control), the binding signal (ELF4) was 1.26 fold enrichment (6-mer frequency, TF over GST control) and the binding signal (ELK4) was 1.47 fold enrichment (6-mer frequency, TF over GST control). For the same sequence, the binding signal (ETV2) was 1.31 fold enrichment (6-mer frequency, TF over GST control), the binding signal (ELF3) was 1.36 fold enrichment (6-mer frequency, TF over GST control) and the binding signal (CRX) was 1.44 fold enrichment (6-mer frequency, TF over GST control). For the same sequence, the binding signal (ETV1) was 1.33 fold enrichment (6-mer frequency, TF over GST control).
